# Results taken from the supplement of paper PMC3334620.
# The full ranking holds about 33,000 sequences; the median of “E-score (-0.5 to 0.5)” is about -0.035, and the highest 2% start at about 0.34. The full list was thinned out, with the highest values kept by preference.
# Target: T1, Mot3 (UniProt P54785)
# T1 sequence: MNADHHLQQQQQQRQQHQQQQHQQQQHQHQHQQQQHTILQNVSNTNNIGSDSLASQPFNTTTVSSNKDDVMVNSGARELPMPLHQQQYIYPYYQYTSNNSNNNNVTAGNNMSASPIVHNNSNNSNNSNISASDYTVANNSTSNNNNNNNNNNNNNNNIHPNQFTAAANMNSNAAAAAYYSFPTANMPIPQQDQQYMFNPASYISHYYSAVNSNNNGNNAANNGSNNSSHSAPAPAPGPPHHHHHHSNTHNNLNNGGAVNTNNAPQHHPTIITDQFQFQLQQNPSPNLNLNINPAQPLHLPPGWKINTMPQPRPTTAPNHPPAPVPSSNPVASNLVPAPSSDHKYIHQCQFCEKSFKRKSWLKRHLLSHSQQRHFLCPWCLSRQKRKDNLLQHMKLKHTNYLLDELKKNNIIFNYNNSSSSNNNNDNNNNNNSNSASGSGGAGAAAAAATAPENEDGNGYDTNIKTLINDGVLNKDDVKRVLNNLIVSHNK
# Experiment: PBM E-score (8-mer binding enrichment) (E-score (-0.5 to 0.5)); higher = stronger / more preferred TF binding
# Details: protein concentration: 200 nM; construct: GST-full length
# How it was run: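 Universal all-10-mer Agilent arrays, double-stranded by primer extension on fresh or once-stripped slides, were probed with about 100-200 nM GST-tagged yeast transcription factors made by PURExpress. Fluorescent anti-GST detected bound protein, and masliner normalised the scans. E-scores from the Universal PBM Analysis Suite were given to each ungapped eight-base word pooled with its reverse complement.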
row,Sequence,PBM E-score
1,ATTACAGC,0.127
2,CGGAACAA,0.0225
3,CTTGGCAC,-0.0521
4,CATTCCTA,-0.129
5,ACTACACT,0.181
6,CAGGTCAG,-0.242
7,GAGGCATC,0.145
8,TACACGTA,0.362
9,GGGCAACC,-0.175
10,ATGGCATC,-0.162
11,GAACCATC,-0.0773
12,CGTAATAA,0.288
13,AGCGTGTA,0.406
14,AGCTATAA,-0.0249
15,CTACTGGC,-0.182
16,ACAGAACT,-0.0328
17,AGGTTGAT,-0.099
18,AGTACACG,0.357
19,AGGTAACC,0.321
20,ACCTGGGA,-0.0112
21,AGTTCCTG,0.403
22,CAGGGATG,0.034
23,TAAGGAAA,0.424
24,CTAAGGAG,-0.254
25,CCGTTTCA,-0.123

row,Sequence,PBM E-score
1,AAGAACGC,0.0817
2,CCCACAGA,-0.053
3,AGCAGAAT,0.059
4,GCTAGGTA,-0.0278
5,ACAACACA,0.337
6,AAGAAGTC,-0.0398
7,TAAAGTCA,0.0168
8,AGGTGTAG,0.0602
9,AAAGGAAC,0.456
10,GGGTACGA,-0.148
11,ACGTGTCA,0.342
12,TAAGGAGA,-0.0944
13,ACAGCCGT,-0.24
14,ACCGCGAA,-0.0635
15,TTCGCAAA,0.0552
16,ACAATACC,0.172
17,ATATGACG,0.0195
18,AGGTTGTC,-0.0425
19,GGTACACA,0.271
20,AAATACAC,0.37
21,CGCACGAC,-0.0534
22,GAAGGCAA,0.489
23,ATGCAAAT,0.146
24,GTTTTACA,0.371
25,CACTAGTG,-0.12

row,Sequence,PBM E-score
1,AATGCCTA,0.359
2,CGCTCTTC,-0.174
3,CGCGTGTC,0.196
4,GATGTCAA,0.144
5,ATGTAGAA,0.359
6,TTACATAA,0.408
7,CAGGAGGC,-0.0461
8,GGAGAAAC,-0.149
9,TGAGGCAA,0.389
10,TCTGTAAA,0.231
11,GACCTGAA,-0.107
12,AGCAGGAC,-0.096
13,AGCATGTG,0.179
14,GGAAGGAC,-0.122
15,AGTGCCGA,-0.324
16,AAAAGGCT,0.0632
17,CCAGAACG,-0.0663
18,AAACCGAA,-0.0393
19,AGTGTAAT,0.308
20,GGATTACC,-0.0377
21,ATCCAGCG,-0.127
22,GGTGTATA,0.0111
23,TGGAAGAA,0.00562
24,CTTGGATA,-0.039
25,GACTCCAC,-0.34

row,Sequence,PBM E-score
1,CCTGTGTA,0.357
2,GCCTTAAA,0.349
3,AATGTTGA,0.162
4,GTATGTAA,0.404
5,GAGCGCAC,-0.307
6,TGCAGGCA,0.484
7,TTAGGAAA,0.351
8,CTAGGCGC,0.041
9,GCTGGACC,-0.332
10,TGAGGCCA,0.0399
11,CTACATGC,0.355
12,GACAACAC,0.261
13,AGCCAAGG,-0.106
14,ATACACAC,0.326
15,CCTTTCTC,-0.0866
16,TATCGGCA,-0.0281
17,AGATGTTA,0.158
18,AATTTCCT,0.364
19,ATGGTTGA,-0.153
20,TAATGTCA,0.139
21,AACAGGCA,0.484
22,ATGGAACG,0.0262
23,CTAGGAGC,-0.225
24,CTGGCCCA,-0.265
25,CTTAGAAG,-0.209

row,Sequence,PBM E-score
1,CGACAGGA,0.0979
2,GCGTGTAC,0.337
3,GAATACTC,-0.0747
4,CACTACGG,-0.1
5,GTTAGGTA,0.26
6,ACGTGCCA,0.00099
7,GTCTATGA,0.0543
8,CACGGATG,0.0568
9,CTTTCCTA,0.399
10,ATACTTAA,0.173
11,AGGCACCC,0.491
12,AACGTGTC,0.273
13,ATAGGCTC,0.207
14,AATAGGAT,-0.00596
15,GCATGACA,0.116
16,AAAGATGC,0.132
17,CTTGTGTA,0.333
18,ACCTGAAC,0.0861
19,CATGTAAG,0.398
20,CAAGTCGA,-0.156
21,AAGCAGTG,0.0592
22,AGAGAGGA,-0.246
23,AGCGACTC,-0.134
24,CGTGCTAG,-0.0215
25,ACGTGTCT,0.14

row,Sequence,PBM E-score
1,AAGTGCCC,-0.177
2,ACCCTTTG,-0.147
3,CTAACATA,0.156
4,CGAGGCAC,0.411
5,CCCCTACA,0.0392
6,GGACACCA,-0.23
7,GTACCTAC,0.405
8,CCGAGGCA,0.308
9,CTGCGTAA,0.302
10,GGCCCTAC,-0.281
11,AAGGATCA,0.0089
12,ATTACGCA,0.354
13,ACGTTAAC,0.25
14,GTAGGAAA,0.429
15,AGTTCTCG,-0.137
16,CGTGTATC,0.262
17,ATCCTGAA,0.0408
18,ATGTAAAA,0.415
19,GCCTTTAC,0.357
20,GCCCCCTA,-0.355
21,CACCCTTC,-0.121
22,CCGTTGTA,0.125
23,AAAGGGGG,-0.0401
24,CTACATCA,0.112
25,TACACACA,0.385

row,Sequence,PBM E-score
1,AGATTACA,0.354
2,AGAGGCAG,-0.133
3,TGATCCAA,-0.071
4,GGTAGGAC,-0.172
5,CACACGAA,0.165
6,GCCAGGCC,-0.25
7,GCAGGATA,-0.121
8,ACAACGTG,0.114
9,CGTATGTA,0.309
10,CTCACACA,-0.0904
11,GTAATCCA,0.225
12,ACTGCCTA,0.199
13,CAGTGGCG,-0.266
14,AAGCAACT,-0.0233
15,AATATGTA,0.277
16,CAGGAAAA,0.427
17,CTGTAGAA,0.191
18,CGCACGTA,0.154
19,AGCGAGAG,-0.117
20,CAGTGTTA,0.212
21,GCTAGGCC,-0.374
22,ACCAGCGT,-0.0988
23,CTTGAAAG,0.0362
